MEX-5 binding = MEX-5 zinc finger RNA-binding disruptors – biochemical, C. elegans, fluorescence polarization, MLPCN library, primary screen | MEX-5/FITC-TCR2 RNA binding; stronger effect = lower value | activity score (negative = inhibition of binding), % at 10 µM | actives 0.38% (n = 300,000);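 active = inhibition past about -25% in most replicates, and total fluorescence under double the plate's negative control median, limit read from the data; inconclusive = replicates evenly split on the limit, or fluorescence at least double controls; inactive = too little inhibition in most replicates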;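 note: 0% = DMSO and -100% = 5 µM competing unlabeled TCR2 RNA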
Target sequence (Q9XUB2 whole entry, looked up): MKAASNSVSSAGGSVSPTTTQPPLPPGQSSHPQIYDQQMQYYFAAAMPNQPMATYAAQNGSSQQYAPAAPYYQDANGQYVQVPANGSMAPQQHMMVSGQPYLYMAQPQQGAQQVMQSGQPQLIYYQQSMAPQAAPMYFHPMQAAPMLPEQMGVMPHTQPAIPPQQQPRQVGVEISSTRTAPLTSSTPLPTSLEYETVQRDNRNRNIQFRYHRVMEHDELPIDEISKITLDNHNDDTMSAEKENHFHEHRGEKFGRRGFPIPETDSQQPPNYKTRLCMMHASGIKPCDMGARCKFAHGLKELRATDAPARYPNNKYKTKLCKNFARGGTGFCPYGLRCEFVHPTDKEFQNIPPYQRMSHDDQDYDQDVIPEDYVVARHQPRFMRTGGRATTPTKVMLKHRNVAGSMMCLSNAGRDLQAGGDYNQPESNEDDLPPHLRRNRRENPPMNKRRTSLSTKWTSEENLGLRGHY
Granule exo inh = LAMP-1 surface exposure blockers, TALL-104 cells – cell-based, flow cytometry, MLPCN library, primary screen | TALL-104 LAMP-1 surface exposure; cells stimulated with thapsigargin and PMA | inhibition, % at 10 µM | actives 0.66% (n = 360,000) | AID 651702, 2012;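 active = inhibition above about 55%, limit read from the data; inconclusive = no clear call, values can overlap the other calls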
VLA-4 inh = inhibition in human VLA-4 binding assay, primary screen, VLA-4 allosteric modulator project, MLPCN library, flow cytometry, VLA-4 expressing cells | Integrin alpha-4 (Homo sapiens), P13612 | AID 2557, 2010 | actives 0.2% (n = 330,000) | inhibition, % (about 7 µM as worked out from the volumes in the protocol) | ligand binding flow cytometry; in the data active = inhibition above about 50%
V-ATPase pHluor = regulators of yeast V-ATPase proton pumping, primary screen, pHLuorin cytosolic pH fluorescence. S. cerevisiae. response, % at 10 µM. actives 0.37% (n = 350,000); in the data active = response mostly above about 7.3%, no sharp cut-off; inactive = mostly below about 5.4%; note: actives read high
HTR2A ag = mouse Htr2a agonists via beta-arrestin recruitment, primary screen, cell-based, luminescence | actives 0.66% (n = 360,000) | 5-hydroxytryptamine receptor 2A (Mus musculus), P35363 | AID 624169, 2012 | activation, % at 7.6 µM | CHO-K1 mHTR2A beta-arrestin complementation; percent of 30 µM serotonin response;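 active = activation above a run cutoff, the mean activation of all tested compounds plus 3 SD, cut at about 14% in these data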;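 note: 0% = plate median of compound wells and 100% = 30 µM serotonin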
JMJD2C inh = inhibitors of GASC-1 histone demethylase, primary screen, biochemical, fluorescence, DELFIA europium | Lysine-specific demethylase 4C (Homo sapiens), Q9H3R0 | GST-JMJD2C(1-420) H3K9me3 demethylation | inhibition, % at 2.35 µM | actives 0.069% (n = 330,000) | AID 2099, 2009;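 active = more than half of a compound's replicate wells show inhibition beyond 50%, single wells judged on their own value; inconclusive = some, but no more than half, of replicates pass 50% inhibition; inactive = no replicate passes 50% inhibition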;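 note: signal counts dimethyl H3K9 product captured on neutravidin plate; 0% = median of DMSO wells and 100% = 0.3 times that DMSO median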
Numbers without * were called inactive; ? = inconclusive; / = no result given. A selection: hits, their analogues and other compounds. The true share with any hit is near 2.2%.

SMILES	MEX-5 binding	Granule exo inh	VLA-4 inh	V-ATPase pHluor	HTR2A ag	JMJD2C inh
COc1ccc(CC(=O)Nc2sccc2C#N)cc1S(=O)(=O)N1CCOCC1	-4	-5	-1	0	0	0
COc1ccc(CCNC(=O)c2cc(S(=O)(=O)N3CCc4ccccc43)ccc2F)cc1OC	/	-1	/	2	-7	/
COCCN(C(=O)COc1ccccc1)c1nnc(-c2cccnc2)s1	-1	-1	4	-5	2	1
CCCCn1c(O)c(/C=C2\C=Nc3ccccc32)c(=O)[nH]c1=O	-31*	0	-6	3	2	8
O=C(Nc1ccccc1N1CCOCC1)c1cccc2c(Br)cccc12	1	0	9	7	-6	-13
CCCOc1ccc(C(=O)CCC(=O)OCC(=O)Nc2cccc(S(N)(=O)=O)c2)cc1	/	7	/	-1	-3	/
CCCC(=NC(C)CC)C1=C(O)CC(c2ccccc2)CC1=O (centres undefined)	1	8	2	0	0	3
CCc1ccc(CN(C)C(=O)C2=CC=CN3CCS(=O)(=O)N=C23)cc1	/	-2	/	-2	-2	/
O=C(NCC1CCCO1)c1ccc(COc2ccccc2)o1 (centres undefined)	-1	2	3	0	-2	120
CCCCN(C)C(=O)CCC(=O)NNc1nc2ccccc2c2nc(C)nn12	-32*	1	6	-2	0	40
CCOC(=O)c1cc([N+](=O)[O-])c([N+](=O)[O-])cc1NC(C)=O	-1	49	9	15*	3	4
CCCCOc1ccc(C(=O)Nc2ccc(N3CCN(C(C)=O)CC3)cc2)cc1	0	-9	-6	-2	-2	61*
COc1ccc2c(c1)OC13CCCCC1C2C(C(=O)c1ccccc1)C(=O)N3 (centres undefined)	-2	2	-7	20*	-3	10
CCn1cnc2cc(NCc3ccc(OC)cc3)ccc21	-5	-2	-5	-2	-5	-5
CCc1ccc(/C=C2\SC(=S)N(CCCC(=O)N3CCN(C)CC3)C2=O)cc1	/	72*	/	-2	-2	/
c1ccc2c(c1)CC(N1CCCCC1)c1ccccc1S2 (centres undefined)	/	13	-2	-4	-8	-13
Cc1c(CCOC(=O)C23CC4CC(CC(C)(C4)C2)C3)sc[n+]1CC(=O)c1ccccc1	-2	26	13	-2	-8	6
N#Cc1c(NC(=O)/C=C/C(=O)O)sc2c1CCN(Cc1ccccc1)C2	-29*	3	-14	6	-8	5
CCCn1nnnc1SCC(=O)NCc1ccc2c(c1)OCO2	-3	-2	-13	-1	-1	62*
CC(=O)C1=C(c2ccccc2)N(C(C)=O)n2c(C)nnc2S1	-45*	3	6	1	-2	32
O=C(Cn1nnc(-c2ccc(Cl)cc2)n1)NC(=O)NC1CCCC1	/	-9	/	3	12	/
Cc1cc(=O)[nH]c(N/N=C/c2ccc(O)c(O)c2)n1	-42*	9	1	-1	-6	-1
CC1OC(CC(=O)O)CC2=C1C(=O)c1c(O)cccc1C2=O (centres undefined)	/	88*	/	117*	-12	/
CCN(CC(=O)Nc1c(F)cccc1F)C(=O)c1cc([N+](=O)[O-])ccc1N1CCCCC1	1	-4	-2	4	8	14
CS(=O)(=O)Nc1ccc2c(c1)nc1n2CCOC1	1	-1	4	20*	-1	-15
SMILES	MEX-5 binding	Granule exo inh	VLA-4 inh	V-ATPase pHluor	HTR2A ag	JMJD2C inh
O=C(CSc1cccc(C(F)(F)F)c1)Nc1ccc(N2CCOCC2)cc1	/	-6	5	-2	-13	-2
COc1ccccc1CNC(=O)COC(=O)CSc1ccc(F)cc1	1	-5	-5	1	-1	3
O=[N+]([O-])c1ccc(OCn2cncn2)cc1	2	-1	-7	5	-4	-4
O=C(NNC(=O)c1ccc2ccccc2c1O)c1ccccc1Cl	-56*	-5	0	2	2	-17
O=C(NCC(=O)N1CCN(S(=O)(=O)c2ccc3c(c2)OCCO3)CC1)c1ccccc1Cl	/	-4	15	-3	1	-6
COc1ccccc1NC(=O)c1c(N=Cc2ccccc2O)cnn1C	1	/	3	/	/	3
CCOc1cc(/C=C2\SC(=Nc3ccc(CC)cc3)NC2=O)ccc1OCC(=O)O	-44*	-2	-6	5	-4	-1
COCc1cc(C)nc(Sc2nc3c(c(=O)n(C)c(=O)n3C)n2C)c1C#N	-7	6	/	-3	5	2
Cc1c(CCOC(=O)CC23CC4CC(CC(C)(C4)C2)C3)sc[n+]1CC(=O)c1ccccc1	-3	97*	11	-1	-5	-1
CC(C)N1CCC(=NNc2ccc(S(=O)(=O)N3CCOCC3)cc2[N+](=O)[O-])CC1	-2	-4	-8	1	0	-4
O=C(c1ccc(Cl)cc1)N(c1ccccn1)C1CCCCC1	0	0	10	-4	-2	2
C=CCn1c(=O)/c(=C\c2ccsc2)s/c1=C(/C#N)C(=O)NCCN1CCOCC1	-46*	-2	-6	2	-2	-30
C=CCN(C(=O)c1csnn1)C(C(=O)NC1CCCC1)c1c(F)cccc1Cl (centres undefined)	3	26	10	-1	4	-3
O=C1C(=O)N(CCS(=O)(=O)c2ccccc2)c2ccc(Cl)cc21	-3	0	8	1	-3	-1
CCN(C[C@H]1N[C@@](C)(C(=O)OC)[C@H]2C(=O)N(C)C(=O)[C@@H]12)C(=O)c1ccccc1	/	-2	-6	-1	-4	/
CSCCC(NC(=O)c1cccc([N+](=O)[O-])c1)C(=O)OCC(=O)N1CCCC1=O (centres undefined)	1	4	-4	2	5	115
CCCc1nn2c(N)c(/C=C3\C=Nc4ccccc43)c(=O)nc2s1	-6	-3	-21	-1	0	-14
CCn1cc(S(=O)(=O)CC(=O)Nc2ccc(OC)cc2)c2ccccc21	-1	-9	5	16*	0	-5
N#C/C(=C\c1ccc(-c2nc3ccccc3s2)o1)C(N)=O	-8	-6	-8	-3	-2	-2
Cc1onc(-c2ccccc2Cl)c1C(=O)N1C=CC(C(F)(F)Cl)=NCC1	1	0	2	2	24*	-3
CCN(CC)c1ccc2cc(NC(=O)CCC(=O)O)c(=O)oc2c1	-68*	0	13	-66	9	157
